Assay results published in PubChem BioAssay (EPA / NIEHS).
Activity calls are given as the source filed them. The calls were made as follows: active = hit-call score of the fitted dose curve at least 0.9, where 1 is the maximum; inactive = score below 0.9.

What was measured:
Conditions in all cases: mRNA level, 48 h; actives raise or lower the signal
[1] = read-out: Interleukin 6 Receptor (IL6R), IL6R (gene 3570); assay: LTEA_HepaRG_IL6R: Life Technologies and Expression Analysis (LTEA) Assay for Interleukin 6 Receptor (IL6R) using HepaRG (AID 2283510);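 as to AC50: TaqMan qRT-PCR signal normalized to ACTB GAPDH and POLR2A housekeeping genes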
Outline: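 Differentiated human HepaRG cells, plated 48 h then switched to serum-free induction medium, were dosed in duplicate for 48 h at eight half-log concentrations up to 100 uM in 0.5% DMSO. IL6R mRNA quantified by qRT-PCR, normalized to ACTB/GAPDH/POLR2A; bidirectional fit versus DMSO.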

[2] = read-out: Potassium channel subfamily K member 1 (KCNK1), KCNK1 (gene 3775); assay: LTEA_HepaRG_KCNK1: Life Technologies and Expression Analysis (LTEA) Assay for Potassium channel subfamily K member 1 (KCNK1) using HepaRG (AID 2283511)
Outline: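 Gain or loss of KCNK1 mRNA is the read-out, quantified by qRT-PCR against three housekeeping genes after 48 h chemical treatment of human HepaRG liver cells. Concentrations ran from 100 uM downward in half-log steps, vehicle 0.5% DMSO.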

[3] = read-out: Keratin 19 (KRT19), KRT19 (gene 3880); assay: LTEA_HepaRG_KRT19: Life Technologies and Expression Analysis (LTEA) Assay for Keratin 19 (KRT19) using HepaRG (AID 2283512)
Outline: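 Gene-expression endpoint in the human liver line HepaRG after 48 h exposure to up to 100 uM test chemical with 0.5% DMSO vehicle; KRT19 mRNA by qRT-PCR, analyzed bidirectionally versus DMSO.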

[4] = read-out: JUN Transcription Factor, JUN (gene 3725); assay: LTEA_HepaRG_JUN: Life Technologies and Expression Analysis (LTEA) Assay for JUN Transcription Factor using HepaRG (AID 2283513)
Outline: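 Differentiated HepaRG cells were exposed to chemicals for 48 h in serum-free induction medium, 8 concentrations from 100 uM in half-log steps, 0.5% DMSO vehicle, in duplicate. JUN mRNA was quantified by TaqMan qRT-PCR, normalized to ACTB, GAPDH, POLR2A.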

[5] = read-out: Lipase C (LIPC), LIPC (gene 3990); assay: LTEA_HepaRG_LIPC: Life Technologies and Expression Analysis (LTEA) Assay for Lipase C (LIPC) using HepaRG (AID 2283514)
Outline: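 Read-out is LIPC transcript level by TaqMan qRT-PCR, normalized to three housekeeping genes, after 48 h chemical treatment of human HepaRG liver cells. Curves span eight concentrations topping at 100 uM; activity in either direction scored relative to 0.5% DMSO.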

[6] = read-out: Lipoprotein lipase (LPL), LPL (gene 4023); assay: LTEA_HepaRG_LPL: Life Technologies and Expression Analysis (LTEA) Assay for Lipoprotein lipase (LPL) using HepaRG (AID 2283515)
Outline: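 Read-out is LPL transcript level by qRT-PCR, normalized to three housekeeping genes and fitted bidirectionally against the DMSO control. Human HepaRG cells received chemicals for 48 h at up to 100 uM.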

[7] = read-out: MicroRNA 122 (MIR122), gene 406906; assay: LTEA_HepaRG_MIR122: Life Technologies and Expression Analysis (LTEA) Assay for MicroRNA 122 (MIR122) using HepaRG (AID 2283516); also: the transcript read is the microRNA miR-122
Outline: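 Differentiated human HepaRG cells were exposed 48 h in serum-free induction medium to eight half-log concentrations (top 100 uM, 0.5% DMSO). Transcript level was measured by TaqMan qRT-PCR, normalized to ACTB, GAPDH and POLR2A, and fitted bidirectionally versus DMSO.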

[8] = read-out: matrix metalloproteinase-10 (MMP10), MMP10 (gene 4319); assay: LTEA_HepaRG_MMP10: Life Technologies and Expression Analysis (LTEA) Assay for matrix metalloproteinase-10 (MMP10) using HepaRG (AID 2283517)
Outline: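 Gain or loss of MMP10 mRNA is fitted relative to the 0.5% DMSO vehicle. The human hepatic line HepaRG receives a 48-hour serum-free exposure, in duplicate, with a maximum concentration of 100 uM.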

MYC, MYC (gene 4609) = assay: LTEA_HepaRG_MYC: Life Technologies and Expression Analysis (LTEA) Assay for MYC using HepaRG (AID 2283518)
Outline: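 Cells are thawed, plated and cultured 48 h, then treated for 48 h with test chemicals (eight half-log concentrations from 100 uM, 0.5% DMSO vehicle). RNA is isolated and MYC expression quantified by qRT-PCR against three housekeeping genes.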

[9] = read-out: matrix metalloproteinase-3 (MMP3), MMP3 (gene 4314); assay: LTEA_HepaRG_MMP3: Life Technologies and Expression Analysis (LTEA) Assay for matrix metalloproteinase-3 (MMP3) using HepaRG (AID 2283519)
Outline: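 HepaRG, human; 48 h dosing, 8 conc. (max 100 uM, half-log), duplicate, 0.5% DMSO. Readout: MMP3 transcript by Fluidigm TaqMan qRT-PCR, ACTB/GAPDH/POLR2A-normalised. Gain or loss fitted vs DMSO.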

[10] = read-out: Nuclear factor NF-kappa-B p105 subunit (Homo sapiens) (UniProt P19838); assay: LTEA_HepaRG_NFKB1: Life Technologies and Expression Analysis (LTEA) Assay for Nuclear Factor Kappa B Subunit 1 (NFKB1) using HepaRG (AID 2283521)
Outline: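 Differentiated human HepaRG cells were exposed for 48 h in serum-free induction medium to eight concentrations (top 100 uM, half-log steps, 0.5% DMSO), in duplicate. NFKB1 mRNA was measured by TaqMan qRT-PCR, normalized to ACTB/GAPDH/POLR2A, and fitted bidirectionally against DMSO.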

[11] = read-out: Protein phosphatase 2A (PPP2R4), PTPA (gene 5524); assay: LTEA_HepaRG_PPP2R4: Life Technologies and Expression Analysis (LTEA) Assay for Protein phosphatase 2A (PPP2R4) using HepaRG (AID 2283522)
Outline: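 Differentiated HepaRG cells in serum-free induction medium were exposed in duplicate for 48 h to eight concentrations, top 100 uM with half-log dilutions, in 0.5% DMSO. PPP2R4 mRNA was quantified by TaqMan qRT-PCR, normalized to ACTB, GAPDH and POLR2A.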

[12] = read-out: Phosphatase and tensin (PTEN), PTEN (gene 5728); assay: LTEA_HepaRG_PTEN: Life Technologies and Expression Analysis (LTEA) Assay for Phosphatase and tensin (PTEN) using HepaRG (AID 2283523)
Outline: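 Read-out is PTEN transcript level by multiplexed TaqMan qRT-PCR after 48 h chemical treatment of human HepaRG cultures in serum-free induction medium. Concentrations spanned 100 uM downward in half-log steps, 0.5% DMSO throughout; activity fitted in both directions against vehicle.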

[13] = read-out: solute carrier (SLC22A1), SLC22A1 (gene 6580); assay: LTEA_HepaRG_SLC22A1: Life Technologies and Expression Analysis (LTEA) Assay for solute carrier (SLC22A1) using HepaRG (AID 2283524)
Outline: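 HepaRG (human liver line), 48 h dosing in serum-free induction medium; 8 conc., half-log down from 100 uM, 0.5% DMSO vehicle, duplicates. Endpoint: SLC22A1 mRNA, qRT-PCR, housekeeping-normalized; gain/loss fit vs DMSO.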

[14] = read-out: Pyruvate Dehydrogenase Kinase 4 (PDK4), PDK4 (gene 5166); assay: LTEA_HepaRG_PDK4: Life Technologies and Expression Analysis (LTEA) Assay for Pyruvate Dehydrogenase Kinase 4 (PDK4) using HepaRG (AID 2283525)
Outline: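 In this multiplexed human HepaRG expression assay, cells are treated 48 h with test chemicals across an eight-point range starting at 100 uM. PDK4 mRNA changes, normalized to ACTB/GAPDH/POLR2A, are fitted in both directions relative to vehicle.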

[15] = read-out: Nuclear factor erythroid 2-related factor 2 (Homo sapiens) (UniProt Q16236); assay: LTEA_HepaRG_NFE2L2: Life Technologies and Expression Analysis (LTEA) Assay for Nuclear factor erythroid 2-related factor 2 (NFE2L2) Transcription Factor using HepaRG (AID 2283527)
Outline: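 Transcript level of NFE2L2 is the read-out, measured by microfluidic TaqMan qRT-PCR and normalized to three housekeeping genes. Human HepaRG cultures received test chemical for 48 h at up to 100 uM in half-log steps. Gain or loss of signal is fitted relative to 0.5% DMSO.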

[16] = read-out: succinate dehydrogenase complex iron sulfur subunit B (SDHB), SDHB (gene 6390); assay: LTEA_HepaRG_SDHB: Life Technologies and Expression Analysis (LTEA) Assay for succinate dehydrogenase complex iron sulfur subunit B (SDHB) using HepaRG (AID 2283528)
Outline: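 HepaRG, 48 h exposure, 8-pt half-log series from 100 uM in 0.5% DMSO, duplicates. Readout: SDHB mRNA by Fluidigm qRT-PCR vs housekeeping genes; bidirectional fit relative to DMSO.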

[17] = read-out: Signal transducer and activator of transcription 3 (Homo sapiens) (UniProt P40763); assay: LTEA_HepaRG_STAT3: Life Technologies and Expression Analysis (LTEA) Assay for Signal transducer and activator of transcription (STAT3) using HepaRG (AID 2283529)
Outline: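 Read-out is STAT3 mRNA level by qRT-PCR, normalized to three housekeeping genes, in human HepaRG liver cells treated for 48 h. Concentrations ran from 100 uM downward in half-log steps; curves were fitted for gain or loss relative to 0.5% DMSO.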

[18] = read-out: Paternally Expressed 10 (PEG10), PEG10 (gene 23089); assay: LTEA_HepaRG_PEG10: Life Technologies and Expression Analysis (LTEA) Assay for Paternally Expressed 10 (PEG10) using HepaRG (AID 2283520)
Outline: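 Differentiated HepaRG cells, plated 48 h then switched to serum-free induction medium, were exposed in duplicate for 48 h to eight half-log concentrations topping at 100 uM in 0.5% DMSO. PEG10 mRNA was quantified by TaqMan qRT-PCR, normalised to ACTB, GAPDH and POLR2A.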

[19] = read-out: NAD(P)H dehydrogenase [quinone] 1 (NQO1), NQO1 (gene 1728); assay: LTEA_HepaRG_NQO1: Life Technologies and Expression Analysis (LTEA) Assay for NAD(P)H dehydrogenase [quinone] 1 (NQO1) using HepaRG (AID 2283526)
Outline: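 Differentiated HepaRG cells, plated 48 h and then switched to serum-free induction medium, were exposed in duplicate for 48 h to 8-point half-log concentrations up to 100 uM in 0.5% DMSO. mRNA measured by qRT-PCR, normalized to ACTB, GAPDH, POLR2A; bidirectional fit versus DMSO.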

Measured: AC50

Nuclear factor erythroid 2-related factor 2 (Homo sapiens), sequence (Q16236 whole entry, looked up): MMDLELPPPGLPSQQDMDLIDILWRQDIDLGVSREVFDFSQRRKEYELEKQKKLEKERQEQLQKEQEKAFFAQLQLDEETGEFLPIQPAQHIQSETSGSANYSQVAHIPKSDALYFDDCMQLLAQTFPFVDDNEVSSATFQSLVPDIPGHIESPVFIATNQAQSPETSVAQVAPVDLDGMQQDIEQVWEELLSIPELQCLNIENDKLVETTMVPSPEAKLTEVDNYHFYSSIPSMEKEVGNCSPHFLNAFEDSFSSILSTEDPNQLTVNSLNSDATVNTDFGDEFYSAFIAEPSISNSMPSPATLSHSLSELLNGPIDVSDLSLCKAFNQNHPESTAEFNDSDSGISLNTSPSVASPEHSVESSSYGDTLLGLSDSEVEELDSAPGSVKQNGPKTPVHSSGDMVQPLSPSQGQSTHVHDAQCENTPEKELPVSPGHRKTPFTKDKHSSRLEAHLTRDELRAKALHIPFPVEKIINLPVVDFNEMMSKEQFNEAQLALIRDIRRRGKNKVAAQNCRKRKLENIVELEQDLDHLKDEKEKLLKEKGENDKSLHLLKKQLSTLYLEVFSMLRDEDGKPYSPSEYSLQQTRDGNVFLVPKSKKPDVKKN
Signal transducer and activator of transcription 3 (Homo sapiens), sequence (P40763 whole entry, looked up): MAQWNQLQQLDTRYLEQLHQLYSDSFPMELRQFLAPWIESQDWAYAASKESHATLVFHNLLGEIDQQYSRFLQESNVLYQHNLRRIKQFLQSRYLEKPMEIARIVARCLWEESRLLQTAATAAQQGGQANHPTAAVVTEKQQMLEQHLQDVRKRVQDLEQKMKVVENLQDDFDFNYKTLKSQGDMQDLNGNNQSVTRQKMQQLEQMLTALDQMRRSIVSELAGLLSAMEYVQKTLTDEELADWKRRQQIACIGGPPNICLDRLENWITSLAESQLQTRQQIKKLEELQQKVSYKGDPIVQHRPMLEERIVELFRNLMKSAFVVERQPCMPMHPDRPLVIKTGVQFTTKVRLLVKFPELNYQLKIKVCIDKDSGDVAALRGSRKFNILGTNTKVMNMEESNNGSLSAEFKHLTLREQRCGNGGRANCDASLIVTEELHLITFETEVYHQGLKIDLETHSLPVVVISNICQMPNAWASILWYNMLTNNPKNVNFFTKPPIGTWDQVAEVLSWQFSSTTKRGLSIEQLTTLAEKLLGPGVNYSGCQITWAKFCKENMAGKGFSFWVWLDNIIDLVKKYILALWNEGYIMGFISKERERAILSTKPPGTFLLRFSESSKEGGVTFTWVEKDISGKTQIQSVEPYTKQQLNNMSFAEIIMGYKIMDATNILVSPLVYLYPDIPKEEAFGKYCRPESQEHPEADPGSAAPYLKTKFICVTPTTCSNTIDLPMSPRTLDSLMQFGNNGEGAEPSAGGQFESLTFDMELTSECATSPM
Nuclear factor NF-kappa-B p105 subunit (Homo sapiens), sequence (P19838 whole entry, looked up): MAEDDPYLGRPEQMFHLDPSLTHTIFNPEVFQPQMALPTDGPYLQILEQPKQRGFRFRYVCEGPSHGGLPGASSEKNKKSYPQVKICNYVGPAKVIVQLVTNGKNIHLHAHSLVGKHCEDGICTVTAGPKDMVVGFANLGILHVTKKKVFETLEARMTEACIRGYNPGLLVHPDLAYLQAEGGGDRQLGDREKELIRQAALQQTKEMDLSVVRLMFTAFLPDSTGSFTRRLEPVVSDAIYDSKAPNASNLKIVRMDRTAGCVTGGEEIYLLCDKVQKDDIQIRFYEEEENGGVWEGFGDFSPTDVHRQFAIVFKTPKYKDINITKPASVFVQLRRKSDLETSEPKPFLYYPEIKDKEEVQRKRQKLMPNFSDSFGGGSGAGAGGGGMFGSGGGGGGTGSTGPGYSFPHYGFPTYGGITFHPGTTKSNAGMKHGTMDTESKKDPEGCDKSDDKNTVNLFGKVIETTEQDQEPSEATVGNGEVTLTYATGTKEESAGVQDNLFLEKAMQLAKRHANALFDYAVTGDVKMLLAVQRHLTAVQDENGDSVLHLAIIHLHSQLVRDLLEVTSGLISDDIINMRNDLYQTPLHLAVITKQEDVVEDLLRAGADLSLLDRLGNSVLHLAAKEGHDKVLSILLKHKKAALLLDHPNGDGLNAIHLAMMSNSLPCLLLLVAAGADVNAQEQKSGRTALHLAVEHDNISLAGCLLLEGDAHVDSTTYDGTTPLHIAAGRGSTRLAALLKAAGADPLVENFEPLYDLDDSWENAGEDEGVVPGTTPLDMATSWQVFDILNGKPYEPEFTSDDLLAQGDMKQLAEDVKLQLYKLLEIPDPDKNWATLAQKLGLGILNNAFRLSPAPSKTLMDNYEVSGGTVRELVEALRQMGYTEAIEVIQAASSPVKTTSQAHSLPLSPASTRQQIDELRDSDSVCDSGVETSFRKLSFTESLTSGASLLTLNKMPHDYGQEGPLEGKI

Nc1ccc([N+](=O)[O-])cc1
not listed: [18] | [19]
inactive: all other assays above

Oc1ccc2ccc3cccc4ccc1c2c34
active: [3] 8.53 µM
not listed: [18] | [19]
inactive: all other assays above

CCCCCCCCn1sccc1=O
active: [1] 99.3 µM | [5] 80.9 µM | [7] 82.3 µM | [8] 76.6 µM | [13] 78.4 µM | [14] 34.4 µM
not listed: [18] | [19]
inactive: all other assays above

CC(C)(C)C(O)(CCc1ccc(Cl)cc1)Cn1cncn1 (stereo not given)
active: [5] 71.8 µM | [6] 74.4 µM | [7] 78.1 µM | MYC, MYC (gene 4609) 50 µM | [11] 50 µM | [13] 73.2 µM | [14] 80.9 µM | [15] 50 µM
not listed: [18] | [19]
inactive: all other assays above

CC(C)(C)OOC(=O)c1ccccc1
not listed: [18] | [19]
inactive: all other assays above

N#CC(Br)Br
not listed: [7] | [19]
inactive: all other assays above

O=C(N[C@H](c1ccccc1)[C@@H]1CN2CCC1CC2)c1c(Cl)ccc(C(F)(F)F)c1Cl
inactive: [1] | [5] | [14] | [16]
active: [2] 59.7 µM | [3] 12 µM | [4] 82.4 µM | [6] 11.1 µM | [7] 46.2 µM | [8] 69.4 µM | MYC, MYC (gene 4609) 68.4 µM | [9] 73.6 µM | [10] 71.5 µM | [11] 75.3 µM | [12] 77.8 µM | [13] 72.1 µM | [15] 71.5 µM | [17] 83.3 µM

Nc1ccc(Cc2ccc(N)cc2)cc1
not listed: [9] | [18] | [19]
inactive: all other assays above

C[C@]12C=CC3=C4CCC(=O)C=C4CC[C@H]3[C@@H]1CC[C@@H]2O
active: [7] 69.6 µM | [18] 0.805 µM | [13] 41 µM
not listed: [5] | [19]
inactive: all other assays above

O=C(O)C1C2CCC(O2)C1C(=O)O (stereo not given)
active: [1] 26.4 µM | [3] 50 µM | [4] 24.7 µM | [5] 82.6 µM | [7] 74.4 µM | [9] 27.7 µM | [18] 85.7 µM | [13] 70.7 µM
not listed: [8] | [10]
inactive: all other assays above

CCCSC(=O)N(CCC)CCC
not listed: [18] | [19]
inactive: all other assays above

Cc1ccc(N)cc1
not listed: [18] | [19]
inactive: all other assays above
